Tgondii IFNg – T. gondii growth inhibition with IFN-gamma, primary screen, cell-based. AID 1259416, 2018. activity change, negative = inhibition, % (no concentration beside the values). hit rate 3.8% among 69,000. Toxoplasma gondii growth in IFN-gamma-treated host cells; hits give low values; in the data active = activity change below about -70%, passing the limit was not always enough;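 also: host cells are HeLa cells infected with Toxoplasma gondii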
* = called active by the depositor. The entries come from a sample that favours hits as a whole.

Results for CC1Cc2cc(CN(C)C(=O)CCS(=O)(=O)c3cccc4cccnc34)ccc2O1 (stereo not drawn) ?
Tgondii IFNg: -26

How did CCOC(=O)CCNC(=O)Nc1ccc(-c2nc(-c3ccccc3)co2)cc1 do in these assays?
Tgondii IFNg: 110

What do the screens show for `CC(C)Cn1cncc1CN1CCOC(Cc2cccc(C(F)(F)F)c2)C1` (stereo not drawn)?
Tgondii IFNg: -20

How did CCC(=O)OCC(=O)[C@@]1(OC(=O)CC)[C@@H](C)C[C@H]2[C@@H]3CCC4=CC(=O)C=C[C@]4(C)[C@@]3(F)[C@@H](O)C[C@@]21C do in these assays?
Tgondii IFNg: -1

Results for O=C(CSCCOc1ccccc1)N1CCOCC1 ?
Tgondii IFNg: 55

Results for O=C(NCc1ccc(Cl)cc1)c1nc(Nc2ccccc2)c2ccccc2n1 ?
Tgondii IFNg: 79

How did O=C(c1cnnn1-c1ccccc1)N1CCCC(OCc2ccccn2)C1 (stereo not drawn) do in these assays?
Tgondii IFNg: -20

Results for O=C(NCC1CCN(c2cc(-c3ccncc3)[nH]n2)CC1)c1cc2ccccc2[nH]1 ?
Tgondii IFNg: -79*

Results for CC(C)NC(=O)N1Cc2cc(C(=O)NC3Cc4ccccc4C3)nc(-c3cccc(-c4cccnc4)c3)c2[C@H]1CCO ?
Tgondii IFNg: -57

Results for CN1CCOCC2(CCCN(C(=O)Cc3ccsc3)C2)C1 (stereo not drawn) ?
Tgondii IFNg: 3

What do the screens show for `COc1cccc(Cc2nc(Cc3nc(-c4ccccc4)oc3C)no2)c1`?
Tgondii IFNg: 15

How did CS(=O)(=O)N1C[C@@H]2N[C@H](C1)[C@@H]2c1ccc(-c2ccccc2)cc1 do in these assays?
Tgondii IFNg: -67

Results for CCC(=O)NCc1ccccc1-c1ccc2c(c1)OCCO2 ?
Tgondii IFNg: 11

What do the screens show for `Cc1ccccc1-c1ncc(CNCc2csc(-c3cnccn3)n2)s1`?
Tgondii IFNg: 19

What do the screens show for `CCN1C[C@]23CN(Cc4cnn(C)c4)C[C@@H](C[C@H]2S1(=O)=O)O3`?
Tgondii IFNg: inactive

Results for CCN1C(=O)CCc2cc(C(=O)N3CCOCC3)ccc21 ?
Tgondii IFNg: 12

How did CCc1cccc(C)c1NC(=O)Cn1c(=O)cc(C(=O)N2CCCC2)c2ccccc21 do in these assays?
Tgondii IFNg: 12

How did Brc1c(NC2=NCCN2)ccc2nccnc12 do in these assays?
Tgondii IFNg: 11

What do the screens show for `Cc1oc(-c2ccc(C(=O)NCCC3=CCCCC3)cc2)nc1CN1CCN(c2ccccc2)CC1`?
Tgondii IFNg: -50

What do the screens show for `COc1ccc(NC(=O)N2C[C@@H]3N[C@H](C2)C3c2ccc(-c3ccncc3)cc2)cc1` (stereo partly drawn)?
Tgondii IFNg: -3

How did C/C=C/c1ccc([C@@H]2[C@@H](CO)N(C(=O)C3CCC3)C23CN(C(=O)NC(C)C)C3)cc1 do in these assays?
Tgondii IFNg: 97

Results for Cc1ccc(-c2nnc(-c3nc(NCCC4=CCCCC4)c4ccccc4n3)o2)cc1 ?
Tgondii IFNg: inactive

What do the screens show for `COc1c(O[C@@H]2O[C@H](CO)[C@@H](O)[C@H](O)[C@H]2O)cc2c(c1OC)-c1ccc(SC)c(=O)cc1[C@@H](NC(C)=O)CC2`?
Tgondii IFNg: 12

Results for COc1ccc(OC)c(S(=O)(=O)NCc2nc(-c3ccc(C)cc3)oc2C)c1 ?
Tgondii IFNg: -87*

How did CN(Cc1cnc(-c2ccccn2)nc1)Cc1cnn(-c2ccccc2)c1 do in these assays?
Tgondii IFNg: 4

Results for OC1(C(F)(F)F)CC(c2ccncc2)=NN1 (stereo not drawn) ?
Tgondii IFNg: -15

How did CN1c2ccccc2C(=O)N2CCc3c([nH]c4ccccc34)C21 (stereo not drawn) do in these assays?
Tgondii IFNg: -80*

How did CCN1c2cc(C)ccc2-n2cccc2C12CCN(C(=O)Nc1cccc(Cl)c1)CC2 do in these assays?
Tgondii IFNg: -82*

Results for Cc1c(-c2ccccc2)n(CC(O)CN)c2ccccc12 (stereo not drawn) ?
Tgondii IFNg: -48

What do the screens show for `O=C(c1ccc2[nH]c3c(c2c1)CCCC3)N1Cc2cnn(CCO)c2C1`?
Tgondii IFNg: 22

What do the screens show for `COCC(=O)N1[C@H](CO)[C@@H](c2ccc(-c3ccccc3OC)cc2)C12CN(C(C)=O)C2`?
Tgondii IFNg: 25

How did CCc1nc(C)c(C(=O)N(C)Cc2snnc2C)o1 do in these assays?
Tgondii IFNg: -27

How did Cc1ccoc1C(=O)N1CCCC(c2nn(C)c(=O)n2-c2ccccc2)C1 (stereo not drawn) do in these assays?
Tgondii IFNg: 19

Results for Cc1ccc(NS(=O)(=O)c2cc3c4c(c2)CCN4C(=O)CC3)cc1F ?
Tgondii IFNg: -6

How did Cc1onc(-c2c(F)cccc2Cl)c1C(=O)OCc1sccc1-n1c(C)ccc1C do in these assays?
Tgondii IFNg: 26

Results for Cc1ccc(CCC(=O)N(C)Cc2cnn(C(C)C)c2)cc1C ?
Tgondii IFNg: -5

What do the screens show for `CCS(=O)(=O)N1CCC2(CC1)OC(=O)C(C)=C2C(=O)Nc1cccc(Cl)c1Cl`?
Tgondii IFNg: 17

Results for COc1cc(OC)cc(C(=O)NCCc2csc(-c3cccc(F)c3)n2)c1 ?
Tgondii IFNg: 30

How did Nc1ncnc(SCc2c(Cl)cccc2Cl)n1 do in these assays?
Tgondii IFNg: -81*

What do the screens show for `CNCc1ccccc1`?
Tgondii IFNg: 9

How did Cc1ccc(C)c(OCCN(C)C(=O)CC2COCCN2)c1 (stereo not drawn) do in these assays?
Tgondii IFNg: 2

How did CSc1ccc(C2c3[nH]c4ccccc4c3CCN2C(=O)c2cccnc2)cc1 (stereo not drawn) do in these assays?
Tgondii IFNg: 468

How did COc1ccccc1C(CCNS(=O)(=O)c1ccccc1)c1ccc2c(c1)OCO2 (stereo not drawn) do in these assays?
Tgondii IFNg: -75*

How did c1ccc(COC2CCCN(Cc3ccsc3)C2)nc1 (stereo not drawn) do in these assays?
Tgondii IFNg: 7

How did COCCn1c(-c2ccc(OC)cc2)cnc1SCC(=O)Nc1ccc(C)c(Cl)c1 do in these assays?
Tgondii IFNg: -90*

What do the screens show for `CCOc1ccc(Nc2nc(-c3ccc(OC)cc3)nc3ccccc23)cc1`?
Tgondii IFNg: -43

Results for Cc1ccc(S(=O)(=O)Nc2ccc3c(c2)C(=O)N([C@H](C)CO)C[C@H](C)[C@@H](CN(C)S(=O)(=O)c2cccs2)OCCCC[C@@H](C)O3)cc1 ?
Tgondii IFNg: -47

How did CCCCNS(=O)(=O)c1ccc(S(=O)(=O)NCc2ccncc2)cc1 do in these assays?
Tgondii IFNg: -80*

How did CN1C[C@@H]2[C@H](c3ccccc31)[C@H](CO)N2Cc1ccccc1Cl do in these assays?
Tgondii IFNg: -2

Results for Cc1cc(C)n(CC(C)C(=O)NC(Cc2cccs2)c2nccs2)n1 (stereo not drawn) ?
Tgondii IFNg: 70

Results for COc1cccc([C@@H]2CN(C(=O)c3csc4c3CCCC4)C[C@]23CCCCC(=O)N3)c1 ?
Tgondii IFNg: -14

What do the screens show for `Oc1ccc(Cl)cc1C1=NC2(CCNCC2)NC(c2ccccc2O)C1` (stereo not drawn)?
Tgondii IFNg: -102*

Results for COc1ccc(S(=O)(=O)Nc2ccc3c(c2)C(=O)N([C@H](C)CO)C[C@@H](C)[C@@H](CN(C)Cc2ccc(C(F)(F)F)cc2)OCCCC[C@H](C)O3)cc1 ?
Tgondii IFNg: -120*

Results for Cc1ccc(NC(=O)CN2CCC3(CC2)N=C(c2ccc(C(C)(C)C)cc2)C(=O)N3)cc1C ?
Tgondii IFNg: -76*

What do the screens show for `COc1ccc(-c2nc3ccc(C4=NNC(=O)CC4C)cc3[nH]2)cc1` (stereo not drawn)?
Tgondii IFNg: 29

How did O=C(CCCCCCCC(=O)c1ccc(Cl)cc1)c1ccc(Cl)cc1 do in these assays?
Tgondii IFNg: -51

Results for CC[C@@]1(C2O[C@@H](C3O[C@@](O)(CO)[C@H](C)C[C@@H]3C)C[C@@H]2C)CC[C@H]([C@]2(C)CC[C@]3(C[C@H](O)[C@@H](C)[C@@H]([C@@H](C)[C@@H](OC)[C@H](C)C(=O)O)O3)O2)O1 (stereo partly drawn) ?
Tgondii IFNg: -80*

How did CCCCSC(=S)NC1CCS(=O)(=O)C1 (stereo not drawn) do in these assays?
Tgondii IFNg: 4

What do the screens show for `CCN1C(=O)CCc2cc(NS(=O)(=O)Cc3ccc(Cl)cc3)ccc21`?
Tgondii IFNg: -41

Results for Cc1ccc(-c2nnc(-c3nc(NCCCN4CCCC4=O)c4ccccc4n3)o2)cc1 ?
Tgondii IFNg: 263

What do the screens show for `Cc1cc(-c2ccc(-c3ccn[nH]3)cc2)cnc1-n1cnnc1`?
Tgondii IFNg: -77*

How did COc1cccc2c1OCCCN(C(=O)Cc1c(C)nc(C)[nH]c1=O)C2 do in these assays?
Tgondii IFNg: -6

Screens deposited in PubChem BioAssay by Broad Institute.
